The structures appear in SMILES notation. The panel holds about 83,000 compounds, 20% with a hit somewhere; the sample as a whole holds those more often.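 Method: cells in 96-well plates; compound added at one concentration; 48 h incubation; percent growth measured; values under 10 scored active.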 Activity calls are given as the source filed them.

In the first test the test system is OVCAR-4 ovarian. Description: NCI-60 one-dose screen, 48 h (100 = growth as untreated, 0 = no growth, -100 = all killed). Particulars: 10 µM unless noted.
Turning to `N#Cc1ccc(C2C3=C(CCCC3=O)OC3=C2C(=O)c2ccccc2C3=O)cc1` (centres undefined), the growth is -2.83% (active).

Take `C=CCn1c(SCC(=O)Nc2ccc(C(=O)/C=C/c3cc(OC)c(OC)c(OC)c3)cc2)nnc1-c1ccccc1`: the growth is 111% (inactive).

Take `NS(=O)(=O)c1ccc(C2C3=C(CCCC3=O)OC3=C2C(=O)c2ccccc2C3=O)cc1` (centres undefined): the growth was -96.6% (active).

For the compound `COc1ccc2nc3nc4ccc[nH]c4cc3c2c1`, the growth is 92.2% (inactive).

Regarding `COc1ccc(Nc2nc(SCC(C)C)nc(-c3ccc(F)cc3)c2C#N)cc1`, the growth was 80.9% (inactive).

Consider `NC(=O)CN1C(=O)c2ccccc2C1=O`, for which the growth was 110% (inactive).

Turning to `COc1cccc(C(=O)OCCn2nc3c4c(cccc42)C(=O)c2ccccc2-3)c1O`, the growth is 59.8% (inactive).

With `c1ccc(-c2n(Cc3ccc4ccccc4n3)cc[n+]2Cc2ccc3ccccc3c2)cc1`, the growth was 14.3% (inactive).

For another test, the system named is SK-OV-3 ovarian. The description is as above. The note with it: 10 µM unless noted.
As for `O=C(Nc1nc2ccc(C(F)(F)F)cc2s1)c1cc(Cl)ccc1O`, the growth is -16.2% (active).

Regarding `NC(N)=NC(N)=Nc1cc2ccccc2c2ccccc12`, the growth was 59.8% (inactive).

For the compound `CC(=O)Oc1c2c(nc3c1c1ccccc1n3Cc1ccccc1)-c1ccccc1C2`, the growth is 92% (inactive).

In the case of `CN1C(=O)c2cc(Cl)nc3c(NC(=O)c4cccc(Cl)c4)c(Cl)c(NC(=O)c4cccc(Cl)c4)c1c23`, the growth was 86.4% (inactive).

`CCOCCc1c(O)nc(SC)[nH]c1=O`: the growth was 102% (inactive).

On to `COc1ccc2[nH]c(=O)c(/C=C/C(=O)/C=C/c3ccc(O)c(OC)c3)cc2c1`, for which the growth was 56.5% (inactive).

`CCOC(=O)c1c(C)nc2c(c1N)/C(=C/c1cccs1)C(=O)N2Cc1ccccc1`: the growth is 96.6% (inactive).

Turning to `O=C(CCc1nnc2sc(OCc3ccccc3)nn12)c1nc2ccc([N+](=O)[O-])cc2[nH]1`, the growth is 77.3% (inactive).

With `COc1ccc2c(c1)Oc1nc(N)c(C#N)c(N)c1C2Sc1ccc(O)cc1` (centres undefined), the growth is 104% (inactive).

For the compound `O=C(Nc1nccs1)c1noc2ccccc12`, the growth was 92.2% (inactive).

`Cc1cccc(C)c1NCc1nnc(-c2ccco2)o1`: the growth was 87% (inactive).

Regarding `CCOC(=O)C1=C(C)n2nc(CC#N)c(C#N)c2NC1c1ccc(Cl)cc1` (centres undefined), the growth is 105% (inactive).

As to `CCOc1ccccc1C(=O)/C=C/c1cc2ccccc2[nH]c1=O`, the growth was 18.8% (inactive).

Take `COc1cc(NC(=O)Nc2cnc(Nc3ccc(N4CCOCC4)cc3)nc2Oc2ccc(F)cc2)cc(OC)c1`: the growth is 102% (inactive).

In the case of `Cc1cc(Cl)cc(CN(Cc2ccccc2)Cc2c(O)ccc3ccccc23)c1O`, the growth is 97.2% (inactive).

As to `NC[C@@H]1CCN(c2cc3c(cc2F)c(=O)n(N)c(=O)n3Cc2ccc(-c3ccccc3)cc2)C1`, the growth is 84.6% (inactive).

For `O=C(/C(=C/c1ccc([N+](=O)[O-])cc1)SCc1ccc(F)cc1)c1ccc(Cl)cc1`, the growth was 74.8% (inactive).

Take `COc1ccc(Cl)c([N+](=O)[O-])c1`: the growth is 98% (inactive).

As to `COc1cc(C)ccc1Oc1nc(Nc2ccc(N3CCOCC3)cc2)ncc1N=Cc1cc(C(F)(F)F)cc(C(F)(F)F)c1`, the growth is 43.3% (inactive).

For `c1ccc(-c2cn3ccnc3c(-c3ccc4c(c3)ncn4C3CCCCC3)n2)cc1`, the growth was 104% (inactive).

With `Nc1c(C(=O)Nc2cccc3ccccc23)sc2nc3c(cc12)COCC3`, the growth was 38.6% (inactive).

With `O=C1CCC23OC(C(O)c4ccccc4N12)C1C(Br)=NOC13` (centres undefined), the growth is 99% (inactive).

As for `O=Cc1[nH]c(Sc2ccccc2)c2ccccc12`, the growth was 83.5% (inactive).

For the compound `CCOC(=O)c1sc(/N=C2\NC(=O)/C(=C/c3ccc(N4CCN(C)CC4)cc3)S2)nc1C`, the growth is 102% (inactive).

Regarding `COc1cc(C2=NN(c3ccccc3)C(c3cccc(Nc4ccnc5cc(C(F)(F)F)ccc45)c3)C2)cc(OC)c1OC` (centres undefined), the growth is 94.7% (inactive).

Turning to `COc1ccc(-c2cc(-c3nnc(SCC(=O)Nc4ccc(/C(C)=N\O)cc4)n3-c3ccccc3)c3cc(OC)ccc3n2)cc1`, the growth is 79.9% (inactive).

As for `COc1ccc(OCC(=O)OC(C)C)cc1`, the growth is 112% (inactive).

`CC1=C(CCCOC(=O)NCCCl)C2=C(C)C3(CC3)[C@@](C)(O)C(=O)C2=C1`: the growth is -13.7% (active).

With `Nc1ccccc1NS(=O)(=O)c1ccc(Cl)cc1`, the growth was 105% (inactive).

With `N#Cc1ccc(C2C3=C(CCCC3=O)OC3=C2C(=O)c2ccccc2C3=O)cc1` (centres undefined), the growth was 97.7% (inactive).

For the compound `C=CCn1c(SCC(=O)Nc2ccc(C(=O)/C=C/c3cc(OC)c(OC)c(OC)c3)cc2)nnc1-c1ccccc1`, the growth is 110% (inactive).

The values above are taken from PubChem BioAssay (NCI).
